{
  "source": "PubChem BioAssay (Tox21)",
  "note": "Records with an inconclusive call do not appear. Values without a mark were called inactive. The call rests on the fitted dose curve; in most records, active means well fitted inhibition curve with a large enough effect in the signal ratio in the repeat runs (not every such curve was filed as active); inconclusive means weak or mixed curves, or effect the other way; inactive means flat fitted curve, though single readings scatter; the % refers to the signal ratio. On the % scale 0 is the no-effect control and ±100 the full control effect.",
  "data": [
    {"assay": "cAMP Responsive Elements (CRE) small molecule antagonists, cell-based qHTS assay (AID 1963591)", "conditions": "CRE-bla HEK293T, beta-lactamase FRET ratio; series mostly up to 92.4 µM; activity change, negative = inhibition: at the top concentration", "from_the_text": "U.S. Tox21 Program National Center for Advancing Translational Sciences [NCATS] Division of Preclinical Innovation [DPI] U.S. Environmental Protection Agency [EPA] National Institutes of Environmental Health Sciences [NIEHS] National Toxicology Program [NTP] U.S. Food and Drug Administration [FDA] Tox21 Assay Overview: CREB (cyclic-AMP Responsive Element Binding Protein) is a cellular transcription factor. It binds to certain DNA sequences called cAMP Responsive Elements (CRE) and regulates the transcription of the genes. […] This cell line can be used to find agonists/antagonists of the cyclic AMP signaling pathway. The activation of the report gene under culture conditions can be detected by fluorescence intensity. This cell line has been used to screen the Tox21 10K compound library to […].\nTox21 Assay Protocol Summary: CRE-bla Hek 293T cells were suspended in assay medium (DMEM containing 10% dialyzed FBS, 0.1 mM NEAA, 1 mM sodium pyruvate and 25 mM HEPES) and dispensed at 2,000 cells/4 uL /well into 1536-well black wall/clear bottom plates using a Multidrop Combi (ThermoFisher Scientific, Waltham, MA) dispenser. After the assay plates were incubated at 37 C/5% CO2 for 18 hrs, 23 nL of compounds dissolved in DMSO, positive controls or DMSO only was transferred to the assay plate by a pintool workstation (Kalypsys, San Diego, CA), followed by addition of 1 […] uL of 1.25uM NKH477 (0.25 uM as final concentration) in assay medium using a Flying Reagent Dispenser (Aurora Discovery, San Diego, CA). The plates were incubated at 37 C and 5% CO2 for 3 hrs. Then 1 uL of LiveBLAzer B/G FRET substrate (Invitrogen, Carlsbad, CA) was added to each well using Bioraptr Flying Reagent Dispenser (FRD, Aurora Discovery, San Diego, CA). The plates were incubated at room temperature for 2 h.", "values": [
      {"compound": "CCCCCCCCCCCCCC=O", "activity change, negative = inhibition": "0.604% [at 8.39 µM]"},
      {"compound": "Nc1nc(N)nc(-c2cc(Cl)ccc2Cl)n1", "activity change, negative = inhibition": "14.7% [at 42.4 µM]"},
      {"compound": "N#Cc1ccc(CC(=O)c2cccc(C(F)(F)F)c2)cc1", "activity change, negative = inhibition": "11.6%"},
      {"compound": "c1ccc(CC2=NCCN2)cc1", "activity change, negative = inhibition": "2.59% [at 42.4 µM]"},
      {"compound": "CC(=O)[C@H]1CC[C@H]2[C@@H]3C=CC4=CC(=O)CC[C@@]4(C)[C@@H]3CC[C@]12C", "activity change, negative = inhibition": "10.6% [at 42.4 µM]"},
      {"compound": "CC(C)CCCCCCOC(=O)c1ccc(C(=O)OCCCCCCC(C)C)c(C(=O)OCCCCCCC(C)C)c1", "activity change, negative = inhibition": "-10%"},
      {"compound": "Oc1c(Br)cc(Br)c2cccnc12", "activity change, negative = inhibition": "-7.8% [at 42.4 µM]"},
      {"compound": "Cc1cccc(C(C)(C)C)c1O", "activity change, negative = inhibition": "9.89%"},
      {"compound": "c1cc[nH]c1", "activity change, negative = inhibition": "1.79%"},
      {"compound": "CCCCCCCCCCCCCCCCOS(=O)(=O)O", "activity change, negative = inhibition": "-1.64% [at 42.4 µM]"},
      {"compound": "C[Si]1(C)O[Si](C)(C)O[Si](C)(C)O1", "activity change, negative = inhibition": "-14.3%"},
      {"compound": "CCCCCCCC[Si](OCC)(OCC)OCC", "activity change, negative = inhibition": "5.76%"},
      {"compound": "CCCOc1ccc(C(=O)OCCN(CC)CC)cc1N", "activity change, negative = inhibition": "-4.9% [at 42.4 µM]"},
      {"compound": "Cc1nccn1CC1CCc2c(c3ccccc3n2C)C1=O", "note": "(stereo not given)", "activity change, negative = inhibition": "-8.2% [at 42.4 µM]"},
      {"compound": "CC(=O)c1c(C)cc(C(C)(C)C)cc1C", "activity change, negative = inhibition": "-2.07%"},
      {"compound": "CCCC(=O)OCCC(C)C", "activity change, negative = inhibition": "0.301%"},
      {"compound": "O=C(COCCOCCOCC(=O)Nc1c(I)cc(I)c(C(=O)O)c1I)Nc1c(I)cc(I)c(C(=O)O)c1I", "activity change, negative = inhibition": "0.876% [at 42.4 µM]"},
      {"compound": "C[C@@H]1C[C@H]2[C@@H]3CCC4=CC(=O)C=C[C@]4(C)[C@@]3(F)[C@@H](O)C[C@]2(C)[C@H]1C(=O)CO", "activity change, negative = inhibition": "1.4% [at 42.4 µM]"},
      {"compound": "COc1cc2c3cc1Oc1cc(ccc1O)C[C@@H]1c4c(cc(OC)c(O)c4Oc4ccc(cc4)C[C@@H]3N(C)CC2)CC[N+]1(C)C", "activity change, negative = inhibition": "0.185% [at 42.4 µM]"},
      {"compound": "COCCOC(=O)C1=C(C)NC(C)=C(C(=O)OC/C=C/c2ccccc2)C1c1cccc([N+](=O)[O-])c1", "note": "(stereo not given)", "activity change, negative = inhibition": "-6.85% [at 42.4 µM]"},
      {"compound": "Cc1cc2c(s1)Nc1ccccc1N=C2N1CCN(C)CC1", "activity change, negative = inhibition": "3.62% [at 42.4 µM]"},
      {"compound": "CCc1nnc(NS(=O)(=O)c2ccc(N)cc2)s1", "activity change, negative = inhibition": "6.15% [at 42.4 µM]"},
      {"compound": "CN1CCC(=C2c3ccccc3C=Cc3ccccc32)CC1", "activity change, negative = inhibition": "0.0336% [at 42.4 µM]"},
      {"compound": "NS(=O)(=O)c1cc(C2(O)NC(=O)c3ccccc32)ccc1Cl", "note": "(stereo not given)", "activity change, negative = inhibition": "1.8% [at 42.4 µM]"},
      {"compound": "CCCCCCCC/C=C\\CCCCCCCC(=O)OC", "activity change, negative = inhibition": "0.675%"},
      {"compound": "C=CC1CO1", "note": "(stereo not given)", "activity change, negative = inhibition": "0.793%"},
      {"compound": "CCCN(CCC)C(=O)C(CCC(=O)O)NC(=O)c1ccccc1", "note": "(stereo not given)", "activity change, negative = inhibition": "-0.134% [at 42.4 µM]"},
      {"compound": "O=C(NC(Cc1cc(=O)[nH]c2ccccc12)C(=O)O)c1ccc(Cl)cc1", "note": "(stereo not given)", "activity change, negative = inhibition": "0.489% [at 42.4 µM]"},
      {"compound": "O=C(O)c1c(Cl)cccc1Cl", "activity change, negative = inhibition": "-1.04%"},
      {"compound": "C[C@H](CCC(=O)NCC(=O)O)[C@H]1CC[C@H]2[C@@H]3[C@H](O)C[C@@H]4C[C@H](O)CC[C@]4(C)[C@H]3C[C@H](O)[C@]12C", "activity change, negative = inhibition": "-6.75%"},
      {"compound": "Cn1nnc2c(C(N)=O)ncn2c1=O", "activity change, negative = inhibition": "-3.55% [at 42.4 µM]"},
      {"compound": "CC(C)Cc1nccs1", "activity change, negative = inhibition": "3.22%"},
      {"compound": "COc1cc2nc(Cl)nc(N)c2cc1OC", "activity change, negative = inhibition": "0.1% [at 42.4 µM]"},
      {"compound": "CN1CCOC(c2ccccc2)c2ccccc2C1", "note": "(stereo not given)", "activity change, negative = inhibition": "-3.32% [at 42.4 µM]"},
      {"compound": "CC(C)NNC(=O)c1ccncc1", "activity change, negative = inhibition": "-0.792% [at 42.4 µM]"},
      {"compound": "Cc1cc2c(cc1S(N)(=O)=O)S(=O)(=O)CCC2", "activity change, negative = inhibition": "-6.27% [at 42.4 µM]"},
      {"compound": "N=c1ccn2c(n1)O[C@H]1[C@H](O)[C@@H](CO)O[C@H]12", "activity change, negative = inhibition": "-9.88%"},
      {"compound": "CCCCCCCCC(C)=O", "activity change, negative = inhibition": "-0.926%"},
      {"compound": "CC(=O)Nc1cc(S(=O)(=O)O)cc2cc(S(=O)(=O)O)c(N=Nc3ccccc3)c(O)c12", "activity change, negative = inhibition": "3.95%"},
      {"compound": "CC(C)(O)c1coc(S(=O)(=O)NC(=O)Nc2c3c(cc4c2CCC4)CCC3)c1", "activity change, negative = inhibition": "1.79%"}
    ]}
  ]
}
